Screening results deposited in PubChem BioAssay by several laboratories.
Compounds with a hit are over-represented: about 2.8% of the library has one in this group of screens.
GASC-1 inh: blocks human GASC-1 demethylase activity; Q9H3R0; GST-JMJD2C(1-420) H3K9me3 demethylation, DELFIA europium; inhibition, % at 2.35 µM; actives 0.069% (n = 330,000); AID 2099;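 active = more than half of a compound's replicate wells show inhibition beyond 50%, single wells judged on their own value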;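 also: signal counts dimethyl H3K9 product captured on neutravidin plate; 0% = median of DMSO wells and 100% = 0.3 times that DMSO median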
Target sequence (Q9H3R0 1-420 limits assumed): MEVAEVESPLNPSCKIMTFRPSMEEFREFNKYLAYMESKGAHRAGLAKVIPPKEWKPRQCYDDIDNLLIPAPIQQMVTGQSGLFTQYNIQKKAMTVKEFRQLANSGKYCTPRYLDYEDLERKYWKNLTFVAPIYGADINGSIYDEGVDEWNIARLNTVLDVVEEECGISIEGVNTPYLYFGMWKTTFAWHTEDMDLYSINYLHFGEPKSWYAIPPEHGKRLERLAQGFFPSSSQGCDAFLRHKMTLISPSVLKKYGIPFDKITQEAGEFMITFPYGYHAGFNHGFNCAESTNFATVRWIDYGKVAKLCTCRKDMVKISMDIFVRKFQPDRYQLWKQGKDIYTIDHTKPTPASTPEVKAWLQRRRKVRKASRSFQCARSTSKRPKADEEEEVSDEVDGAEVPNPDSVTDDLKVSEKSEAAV
KLK7 zymogen act: proKLK7 (human) activation, primary screen; AID 652039; purified proKLK7, EDANS-DABCYL substrate fluorescence; 100% is mature enzyme control, 0% vehicle; activation, % at 7 µM; actives 0.9% (n = 370,000);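 active = activation above the mean of all tested compounds plus 3 SD, computed per campaign excluding outliers beyond control limits, cut at about 13% in these data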
PP1 counter: blocks human PP1-alpha phosphatase, a PP5 counter-screen | AID 2235 | purified PP1alpha, OMFP fluorescence | inhibition, % at 6.7 µM | actives 0.9% (n = 320,000);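 active = inhibition above the mean inhibition of all tested compounds plus 3 SD, computed separately for each screening campaign, cut at about 15% in these data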
NR1D1 modulator: modulators of human Rev-erb alpha DNA binding | P20393 | Rev-erbα–FITC-DNA binding, fluorescence polarization, 90 min | activity, % at 10 µM | actives 0.79% (n = 370,000) | AID 1259318;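 active = activity above about 14%, limit read from the data; passing the limit was not always enough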;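 also: 0% = DMSO wells with 35 nM protein and 100% = DMSO wells with 750 nM protein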
PP5 inh: PP5 (human) phosphatase inhibition. P53041. inhibition, % at 6.7 µM. AID 1987. actives 0.18% (n = 320,000). purified PP5c, OMFP substrate fluorescence;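 active = inhibition above the campaign's mean inhibition across all tested compounds plus 3 SD, cut at about 9.5% in these data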;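 also: 0% = DMSO only and 100% = 100 µM cantharidin control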
PG9 Ab binder: PG9 antibody binding by small molecule | TR-FRET gp120-PG9 antibody binding | inhibition, % at 6.7 µM | actives 0.43% (n = 360,000); in the data active = inhibition above about 8.5%
KLK7 act conf: proKLK7 activation, confirmation; shares compounds with KLK7 zymogen act; purified proKLK7, EDANS-DABCYL substrate fluorescence; scaled: vehicle 0, mature enzyme 100; activation, % at 7 µM; actives 68% (n = 3,200); AID 686949;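 active = activation, as change over the incubation, above the mean of all tested compounds plus 3 SD, cut at about 13% in these data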
EDANS-DABCYL int: fluorescence interference counter-screen for KLK7 activators. shares compounds with KLK7 zymogen act. EDANS-DABCYL substrate fluorescence interference, no enzyme, 4 h; solvent 0%, active enzyme control 100%. activation, % at 7 µM. actives 80% (n = 3,200). AID 686952;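 active = activation above the all-compound mean plus 3 SD, ignoring values outside control-based bounds, cut at about 4.8% in these data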;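 also: value is the 4 h activation minus the activation read at time zero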
EDANS interf: optically interferes with EDANS-DABCYL fluorescence, kallikrein-7 activator counter-screen | AID 720493 | shares compounds with KLK7 zymogen act | EC50, µM | EDANS-DABCYL peptide fluorescence interference, no enzyme | actives 20% (n = 250);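 active = compounds that raise the fluorescence signal in this interference counterscreen, with EC50 at or below 10 µM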;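 also: intact quenched peptide substrate alone read at 355 nm excitation and 520 nm emission; signal is fluorescence gain from T0 to T4 after four hours at room temperature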
Starred values were filed as active, the others as inactive; i = inactive; nt = not tested or not shown; ! = a repeat was not active.

SMILES	GASC-1 inh	KLK7 zymogen act	PP1 counter	NR1D1 modulator	PP5 inh	PG9 Ab binder	KLK7 act conf	EDANS-DABCYL int	others
Nc1c2ccccc2nc2ccccc12	-2	14*!	-1	2	2	0	52*	71*
COC(=O)[C@H](CC(C)C)N(CCCc1cn(CC2CCCCC2)nn1)S(=O)(=O)c1ccc(F)cc1Br	nt	0	nt	-2	nt	nt	nt	nt
CC(C)CN(CC(C)C)C(=O)c1cc2c(=O)n3ccccc3nc2s1	8	22*	-1	4	0	0	-78	-69
Cc1c(O)ccc2c(CN3CCN(Cc4ccccc4)CC3)cc(=O)oc12	3	46*	-4	0	-1	1	78*	75*
CCN=C1NC(c2ccc(C(F)(F)F)cc2)C(C(=O)OC)=C(C)N1Cc1cccc(C(F)(F)F)c1 (centres undefined)	nt	0	nt	-3	nt	0	nt	nt
Cc1ccc(NC(=O)CSC(C)C(=O)OCc2cc(=O)oc3cc(O)ccc23)cc1 (centres undefined)	nt	241*	nt	0	nt	0	314*	275*
Cc1cc(=O)oc2c3c(cc(OCC(=O)NCCC(=O)O)c12)OC(C)(C)CC3	2	40*	nt	6	nt	2	64*	64*
CCOC(=O)N1CCN(c2nc(-c3ccco3)cc(C(F)(F)F)n2)CC1	-15	-1	-3	10	3	0	nt	nt
CC(=NN=C(C)c1ccc(O)cc1)c1ccc(O)cc1	nt	-1	nt	-1	nt	2	nt	nt
COC(=O)C1C(O)=C(C=Nc2cccc3ccccc23)C(=O)CC1(C)C (centres undefined)	6	34*	0	-6	4	1	25*	23*
Cc1ccc(Cn2c(=N)c(C(=O)NC3CCCCC3)cc3c(=O)n4ccccc4nc32)cc1	-3	-1	-6	0	-1	1	nt	nt
COc1ccc([C@H]2OC(=O)C[C@H]2C(=O)N2CCCCC2)cc1OC	nt	0	nt	5	nt	nt	nt	nt
CC(=O)N1CCC2(CC1)CC(=O)c1cc(OCC(=O)N3CCCC3)ccc1O2	-8	40*	-2	-1	0	2	53*	55*
COc1ccc(C(CNC(=O)c2ccc(OCc3ccccc3)cc2)N2CCOCC2)cc1 (centres undefined)	7	0	-2	-1	0	0	nt	nt
CCCCCCCCN1C(=O)N2Cc3ccc(C)cc3C2CS1(=O)=O (centres undefined)	nt	1	nt	-2	nt	nt	nt	nt
CC1CCN(CCCNC(=O)c2coc3nc4ccccc4nc23)CC1	8	49*	-2	4	3	1	64*	69*
COc1ccc(N2C[C@@]3(O)CC[C@@H](O)[C@@H](OC)[C@@H]3[C@@](C)(O)[C@@H]2CC=C(C)C)cc1	nt	0	nt	-3	nt	1	nt	nt
O=S(=O)(c1ccccc1)c1nc(-c2ccccc2)oc1N1CCCCC1	-9	0	-2	-4	-1	-1	nt	nt
CC(C)[C@@H]1CC[C@@H](C)C[C@H]1OC[B-](F)(F)F	nt	0	nt	1	nt	-1	nt	nt
Cc1oc2c(CN3CCC(C)CC3)c(O)ccc2c(=O)c1-c1ccccc1	26	37*	-1	-4	0	0	40*	45*
COCCN1C=C(C(=O)OC)C(c2ccc(Cl)cc2)C(C(=O)OC)=C1	-19	31*	-5	1	1	-1	-71	-71
Cc1ccccc1OCC(=O)Nc1sc2c(c1C#N)CC(C)(C)NC2(C)C	10	0	1	-1	3	0	nt	nt
S=C1NCCOc2ccccc21	nt	0	nt	13	nt	1	nt	nt
CCOC(=O)COc1ccc2c(c1)C(=O)CC(C)(C)O2	3	18*	-4	1	-1	1	67*	67*
C=CCN1C(=O)[C@]2(OCCC=C[C@H]2C)c2cc(OC)ccc21	nt	0	nt	0	nt	0	nt	nt
SMILES	GASC-1 inh	KLK7 zymogen act	PP1 counter	NR1D1 modulator	PP5 inh	PG9 Ab binder	KLK7 act conf	EDANS-DABCYL int	others
COC(=O)c1cc2c(c3c4cc(F)ccc4n(S(=O)(=O)c4ccccc4)c13)C(=O)N(Cc1ccccc1)C2	nt	0	nt	3	nt	0	nt	nt
CCCC(=O)NC(c1cccc([N+](=O)[O-])c1)c1ccc2cccnc2c1O (centres undefined)	nt	0	nt	-13	nt	-2	nt	nt
O=c1c2c(c1=O)N(CCP(=O)(O)O)CCCN2	nt	nt	nt	2	nt	nt	nt	nt
CCOC(=O)c1cnc2c(C(=O)OC)cccc2c1NCc1ccco1	6	14*	-2	5	-2	0	15*	7.3*	EDANS interf=>70
CCCCc1cc(=O)oc2c(CN3CCCC3)c(O)c(Cl)cc12	nt	63*	0	-4	4	2	71*	82*
COc1ccc(-c2cn3cccnc3n2)cc1NC(=O)C1CC1	34	nt	-4	-4	-3	nt	nt	nt
N=c1c(C(=O)NCC2CCCO2)cc2c(=O)n3ccccc3nc2n1C1CCCCC1 (centres undefined)	-19	35*	1	-3	2	0	6	3
Nc1[nH]c(C(=O)c2ccc(Br)cc2)c(-c2ccccc2Cl)c1C(=O)NCCc1c[nH]c2ccccc12	nt	0	nt	1	nt	0	nt	nt
O=C(CS(=O)CC(=O)N(c1ccccc1)C(C(=O)NC1CCCC1)c1cccs1)Nc1ccc(F)cc1 (centres undefined)	-2	0	0	2	1	0	nt	nt
COc1ccc(OC)c(/C=N/NC(=O)CC2C(=O)NN=C2C)c1 (centres undefined)	8	77*	-2	0	4	0	45*	39*
N=c1oc2cc(O)ccc2cc1C(=O)Nc1nc2ccccc2s1	-16	55*	5	0	4	-1	67*	73*
Cc1ccc(NC(=O)[C@@H](Cc2ccccc2)NC(=O)[C@H]2O[C@@H](n3ccc(=O)[nH]c3=O)[C@H](O)[C@@H]2O)cc1C	nt	0	nt	-3	nt	0	nt	nt
NS(=O)(=O)c1ccc(N=Cc2c(O)n(-c3nccs3)c(=O)c3ccccc23)cc1	8	23*	-2	0	2	0	18*	20*
CC(C)c1cc(NCC2CCCO2)n2c(nc3ccccc32)c1C#N (centres undefined)	-4	21*	2	-2	4	1	-12	-17
COc1ccc(C2Nc3ccccc3C(=O)N2NC(C)=O)c(OC)c1 (centres undefined)	6	21*	-3	4	-2	1	20*	16*	EDANS interf=>70
CCN[C@@H]1C[C@H](N)[C@@H](O[C@H]2OC(CN)=CC[C@H]2N)[C@H](O)[C@H]1OC1OC[C@](C)(O)[C@H](NC)[C@H]1O (some centres undefined)	nt	nt	nt	8	nt	nt	nt	nt
CSc1nc(N)nc(SCC(=O)CC(=O)OC(C)C)c1C#N	-4	0	1	3	3	-2	nt	nt
CCc1ccc(-c2cn3nc(C)c(C)nc3n2)cc1	-6	49*	-2	3	-2	2	73*	72*
